Screens from PubChem.
MEKK2 WT-MEK5: modulators of MEK5 binding to wildtype MEKK2, primary screen, biochemical, multiplex bead flow cytometry, Alexa488-MEK5; Mitogen-activated protein kinase kinase kinase 2 (Homo sapiens), Q9Y2U5; Alexa488-MEK5 binding to MEKK2 WT; actives lie on both sides; binding response (% of control), % at 10 µM; 290,000 tested, 1.1% active; AID 1531, 2009; in the data active means binding response below about 67% or above about 130%
MEKK3 PB1 HTS: modulators of MEKK3-MEK5 PB1 binding, primary screen, biochemical, wildtype MEKK3, multiplex bead flow cytometry, Alexa488-MEK5. 290,000 tested, 1.4% active. bead-based flow cytometry, Alexa488-MEK5 binding to MEKK3; actives lie on both sides; 0 = blocked by unlabeled MEK5, 100 = vehicle. Mitogen-activated protein kinase kinase kinase 3 (Homo sapiens), Q99759. binding response (% of control), % at 10 µM;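 active means binding response more than 3 SD above or below the average of its plate-row segment, actives on both sides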;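 further: Alexa488 bead fluorescence after subtracting the streptavidin-only scavenger bead signal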
Target sequence (Q99759 whole entry, looked up): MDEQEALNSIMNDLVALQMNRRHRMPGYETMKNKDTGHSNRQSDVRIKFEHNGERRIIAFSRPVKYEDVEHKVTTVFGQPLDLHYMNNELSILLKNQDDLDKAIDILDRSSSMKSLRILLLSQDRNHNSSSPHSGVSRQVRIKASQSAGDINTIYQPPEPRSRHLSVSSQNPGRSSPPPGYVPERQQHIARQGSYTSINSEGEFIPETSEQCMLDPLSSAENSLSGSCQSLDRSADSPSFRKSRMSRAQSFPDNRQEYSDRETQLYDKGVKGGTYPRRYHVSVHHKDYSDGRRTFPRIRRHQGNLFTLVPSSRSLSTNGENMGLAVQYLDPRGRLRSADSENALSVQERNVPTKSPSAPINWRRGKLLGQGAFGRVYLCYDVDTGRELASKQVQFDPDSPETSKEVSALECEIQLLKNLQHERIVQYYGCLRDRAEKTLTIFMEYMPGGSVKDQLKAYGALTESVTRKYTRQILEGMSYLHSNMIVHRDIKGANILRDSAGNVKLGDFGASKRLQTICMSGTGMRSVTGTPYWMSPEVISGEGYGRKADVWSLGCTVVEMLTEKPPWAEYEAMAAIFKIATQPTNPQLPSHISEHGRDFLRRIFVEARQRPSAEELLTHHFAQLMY
Rce1 inhib: yeast Rce1p protease inhibitors, primary screen, biochemical, fluorescence, cell-free homogeneous; yeast membranes, quenched prenylated peptide cleavage fluorescence; CAAX prenyl protease 2 (Saccharomyces cerevisiae (strain ATCC 204508 / S288c)), Q03530; 290,000 tested, 0.27% active; calls only;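 active means fall in fluorescence gain of 50% or more versus controls, with final raw signal at or below 3038400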;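 further: plate controls were neutral control wells for no effect and wells lacking membranes for full effect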
MEKK2 mut-MEK5: MEK5 binding signal on mutant MEKK2 PB1, primary screen, biochemical, multiplex bead flow cytometry, Alexa488-MEK5; Alexa488-MEK5 binding to MEKK2 mutant; percent response, % at 10 µM; 290,000 tested, 0.35% active; AID 1530, 2009; in the data active means percent response above about 24%, passing the limit was not always enough
UBC13 polyUb: UBC13 polyubiquitin chain formation inhibitors, primary screen, biochemical, TR-FRET, uHTS; 330,000 tested, 0.47% active; Ubiquitin-conjugating enzyme E2 N (Homo sapiens), P61088; AID 485273, 2010; inhibition, % at 20 µM; in the data active means inhibition above about 45%, passing the limit was not always enough
MEKK2wt confirm: modulators of MEK5 binding to wildtype MEKK2, confirmation, biochemical, single concentration, multiplex bead flow cytometry | shares compounds with MEKK3 PB1 HTS | Alexa488-MEK5 binding to MEKK2 WT; actives lie on both sides | binding response (% of control), % at 10 µM | 5,900 tested, 2.4% active; in the data active means binding response below about 16% or above about 210%; inactive means in between
MEKK2mut-MEK5: mutant MEKK2 PB1-MEK5 binding signal retest – biochemical, single concentration, multiplex bead flow cytometry, confirmation. shares compounds with MEKK3 PB1 HTS. Alexa488-MEK5 binding to MEKK2 mutant. percent response, % at 10 µM. 5,900 tested, 2% active. AID 1893, 2009; in the data active means percent response mostly above about 71%, no sharp cut-off; inactive means mostly below about 38%;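 further: higher means compound restores mutant binding toward wildtype level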
MEKK3-MEK5 inh: MEKK3 wild-type PB1 binding to MEK5, inhibitors, confirmation, biochemical, bead multiplex flow cytometry, single concentration, wildtype; shares compounds with MEKK3 PB1 HTS; Alexa488-MEK5 binding to MEKK3; active compounds read low; binding response (% of control), % at 10 µM; 5,900 tested, 1.8% active;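 active means binding response below 72% of control, or above a set upper limit, though filed actives all read lower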;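 further: 100% = DMSO only wells and 0% = binding blocked by excess unlabeled MEK5; lower values mean stronger disruption of MEK5 binding to MEKK3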
Numbers without * were called inactive; i = inactive; / = not tested or not shown; [ ] = remark or other dose. Rows were chosen to be rich in hits. Some 2.5% of all compounds tested hit in one or more screens of this group.

SMILES | MEKK2 WT-MEK5 | MEKK3 PB1 HTS | Rce1 inhib | MEKK2 mut-MEK5 | UBC13 polyUb | MEKK2wt confirm | MEKK2mut-MEK5 | MEKK3-MEK5 inh
CCCN1C(=O)SC(CC(=O)Nc2ccc(Br)cc2)C1=O (stereo unspecified) | 3.0*[inhibitor] | 2.0*[inhibitor] | i | -24 | -11 | 100 | -4 | 101
Cc1cc(C)c(COc2ccc(/C=N/n3c(C)n[nH]c3=S)cc2)c(C)c1 | 82 | 72*[inhibitor] | i | -2 | -19 | 91 | -10 | 94
O=C(C1CCC1)N1CCN(S(=O)(=O)c2ccc(Br)cc2Cl)CC1 | / | / | i | / | -4 | / | / | /
Cn1nc(C(F)(F)F)c(-c2ccc(F)cc2)c1NC(=O)c1cccnc1 | 118 | 128* | i | 28 | 3 | 107 | 0 | 103
O=C1CC(c2cccc(Oc3ccccc3)c2)NC(=O)N1 (stereo unspecified) | -1.0*[inhibitor] | 0.0*[inhibitor] | i | -21 | -3 | 101 | 2 | 101
COc1ccc(C(CCN)c2ccc3c(c2)OCO3)cc1 (stereo unspecified) | 124 | 102 | i | 28* | 6 | 132 | 16 | 105
Cc1cccc(N(CC(=O)NCCSc2nc3ccccc3s2)S(=O)(=O)c2ccccc2)c1 | 101 | 99 | i | -1 | 1 | / | / | /
O=[N+]([O-])c1ccc(P(=O)(Cc2ccccc2)c2ccccc2O)cc1 (stereo unspecified) | 101 | 103 | i | 1 | -13 | / | / | /
COc1ccc(-c2sc3ccccc3c2C#CCO)cc1 | 94 | 96 | i | -6 | 17 | / | / | /
CCC(=O)Nc1ccc2c(c1)ncn2C | 81 | 75*[inhibitor] | i | -5 | 5 | 108 | 1 | 103
O=C1CN(C(=O)COc2ncnc3ccccc23)c2ccccc2N1 | 99 | 101 | i | 15 | -3 | / | / | /
COc1ccc(C2CC(c3ccc(C)o3)=NN2C(C)=O)cc1 (stereo unspecified) | 99 | 102 | i | -1 | 16 | / | / | /
CC(C(=O)NCCN1C(=O)S/C(=C\c2cccs2)C1=O)N1C(=O)c2ccccc2C1=O (stereo unspecified) | 107 | 146* | i | 0 | 4 | 92 | -8 | 92
CC1CN(C(=O)Cn2c(=O)oc3ccccc32)CC(C)O1 (stereo unspecified) | 102 | 103 | i | 2 | 1 | / | / | /
Clc1ccc(C2=NNC(=NCc3ccc4c(c3)OCO4)SC2)cc1 | 107 | 106 | / | 38 | / | / | / | /
Cc1cccc(-n2ncc3c(N4CCCC4)ncnc32)c1 | 103 | 94 | i | 1 | 5 | / | / | /
O=S(=O)(c1ccc(F)cc1)n1ccc(-c2cccc(OCc3c(F)cccc3Cl)c2)n1 | 2.0*[inhibitor] | 2.0*[inhibitor] | i | -17 | / | 95 | -8 | 97
CC(C)OCCCNC(=O)c1cn(C)c2ccc(S(=O)(=O)N(C)C3CCCCC3)cc2c1=O | 98 | 100 | i | 0 | 0 | / | / | /
CCOc1ccc(C(C#N)N2CCOCC2)cc1OC (stereo unspecified) | 2.0*[inhibitor] | 2.0*[inhibitor] | i | -21 | 8 | 103 | -2 | 104
COc1ccc(-c2oc3c4c(cc(OC)c3c(=O)c2CC=C(C)C)OC(C)(C)C=C4)c(OC)c1 | 82 | 98 | i | -2 | -10 | / | / | /
Cn1ccnc1Sc1cc(NCCCO)c([N+](=O)[O-])c2nonc12 | 113 | 132* | i | 0 | -5 | 101 | -2 | 99
